Experiment in all cases: RNA Bind-n-Seq (nitrocellulose filter binding and sequencing); miR-122 guide loaded in AGO2; 60 min incubation; 30 mM Tris pH 8.0, 100 mM potassium acetate, 2 mM magnesium acetate, 0.5 mM TCEP, 0.005% NP-40, 0.01 mg/ml yeast tRNA; 3 nM AGO2-miR-122, 100 nM RNA library; 60; high values mean tight binding
What all share (settings): protein: recombinant; tags: His6 (N-terminal, pFastBac HTA)

For assay [1], the target named is AGO2 WT (phosphosite mutant background) (Homo sapiens, UniProt Q9UKV8 1-859, S387D;S824A;S828D;S831D;S834A). A digest of the protocol:
(§1)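 His-tagged AGO2 was expressed in Sf9 insect cells by baculovirus, loaded with a synthetic guide RNA, and purified by Ni-NTA and a biotinylated capture oligo. Bound RNA was extracted, reverse-transcribed, barcode-amplified and Illumina-sequenced. Fold enrichment is each sequence's read fraction divided by its input-library read fraction.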

For another assay, the target named is AGO2 L192P (Homo sapiens, UniProt Q9UKV8 1-859, L192P;S387D;S824A;S828D;S831D;S834A). A digest of the protocol:
as §1

For another assay, the target named is AGO2 A367P (Homo sapiens, UniProt Q9UKV8 1-859, A367P;S387D;S824A;S828D;S831D;S834A). An outline of the steps:
as §1

The next assay has as its target AGO2 T357M (Homo sapiens, UniProt Q9UKV8 1-859, T357M;S387D;S824A;S828D;S831D;S834A). An outline of the steps: as §1
Another assay addresses AGO2 F182del (Homo sapiens, UniProt Q9UKV8 1-859, S387D;S824A;S828D;S831D;S834A;del182-182). A digest of the protocol:
as §1

Numbering of substitutions follows the chain as printed.

Sequence of AGO2 F182del (Q9UKV8 other isoform, or with tags, fused parts or gaps S387D;S824A;S828D;S831D;S834A;del182-182): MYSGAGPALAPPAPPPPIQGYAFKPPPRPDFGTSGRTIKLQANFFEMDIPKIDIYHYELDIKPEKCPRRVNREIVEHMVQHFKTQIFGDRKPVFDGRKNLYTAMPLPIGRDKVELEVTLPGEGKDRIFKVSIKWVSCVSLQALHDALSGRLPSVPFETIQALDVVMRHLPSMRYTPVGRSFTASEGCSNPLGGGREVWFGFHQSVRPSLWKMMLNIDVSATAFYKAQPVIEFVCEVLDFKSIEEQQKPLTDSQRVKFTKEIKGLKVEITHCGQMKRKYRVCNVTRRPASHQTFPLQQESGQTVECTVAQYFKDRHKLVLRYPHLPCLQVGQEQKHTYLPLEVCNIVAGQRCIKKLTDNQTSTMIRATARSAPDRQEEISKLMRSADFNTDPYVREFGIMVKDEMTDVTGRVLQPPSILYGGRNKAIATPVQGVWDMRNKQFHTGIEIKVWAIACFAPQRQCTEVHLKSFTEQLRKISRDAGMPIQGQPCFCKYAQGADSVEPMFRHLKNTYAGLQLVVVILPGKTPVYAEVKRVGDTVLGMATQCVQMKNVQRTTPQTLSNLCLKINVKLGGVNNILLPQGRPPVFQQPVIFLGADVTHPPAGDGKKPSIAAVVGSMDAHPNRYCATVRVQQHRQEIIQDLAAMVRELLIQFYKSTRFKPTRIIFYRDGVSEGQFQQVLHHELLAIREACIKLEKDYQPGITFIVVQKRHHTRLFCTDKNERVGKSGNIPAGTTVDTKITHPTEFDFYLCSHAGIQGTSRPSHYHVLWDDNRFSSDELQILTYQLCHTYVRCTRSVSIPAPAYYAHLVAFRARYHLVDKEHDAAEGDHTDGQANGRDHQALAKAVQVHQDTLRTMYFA
Sequence of AGO2 L192P (Q9UKV8 whole entry L192P/S387D/S824A/S828D/S831D/S834A): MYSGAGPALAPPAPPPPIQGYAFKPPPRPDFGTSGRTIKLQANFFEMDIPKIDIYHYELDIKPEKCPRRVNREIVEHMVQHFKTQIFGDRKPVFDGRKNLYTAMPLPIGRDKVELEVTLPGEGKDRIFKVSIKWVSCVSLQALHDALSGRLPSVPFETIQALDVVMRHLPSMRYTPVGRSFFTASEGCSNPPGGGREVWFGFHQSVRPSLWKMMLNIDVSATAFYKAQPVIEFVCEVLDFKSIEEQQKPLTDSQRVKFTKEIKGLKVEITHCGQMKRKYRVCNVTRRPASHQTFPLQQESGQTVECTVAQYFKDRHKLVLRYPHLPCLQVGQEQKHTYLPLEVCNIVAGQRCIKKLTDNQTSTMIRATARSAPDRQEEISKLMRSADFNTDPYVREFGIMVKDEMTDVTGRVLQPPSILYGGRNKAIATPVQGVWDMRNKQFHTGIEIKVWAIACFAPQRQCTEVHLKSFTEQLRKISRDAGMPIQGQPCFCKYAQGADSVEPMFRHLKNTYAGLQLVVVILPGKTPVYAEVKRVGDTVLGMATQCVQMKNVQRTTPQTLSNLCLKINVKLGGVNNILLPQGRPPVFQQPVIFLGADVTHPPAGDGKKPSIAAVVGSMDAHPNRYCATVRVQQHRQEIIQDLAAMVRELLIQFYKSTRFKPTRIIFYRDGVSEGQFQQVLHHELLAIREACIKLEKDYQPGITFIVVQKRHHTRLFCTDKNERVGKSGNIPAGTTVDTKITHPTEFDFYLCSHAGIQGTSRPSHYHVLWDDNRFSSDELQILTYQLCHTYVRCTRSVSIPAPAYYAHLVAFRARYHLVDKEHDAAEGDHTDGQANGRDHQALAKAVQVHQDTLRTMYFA
Sequence of AGO2 A367P (Q9UKV8 whole entry A367P/S387D/S824A/S828D/S831D/S834A): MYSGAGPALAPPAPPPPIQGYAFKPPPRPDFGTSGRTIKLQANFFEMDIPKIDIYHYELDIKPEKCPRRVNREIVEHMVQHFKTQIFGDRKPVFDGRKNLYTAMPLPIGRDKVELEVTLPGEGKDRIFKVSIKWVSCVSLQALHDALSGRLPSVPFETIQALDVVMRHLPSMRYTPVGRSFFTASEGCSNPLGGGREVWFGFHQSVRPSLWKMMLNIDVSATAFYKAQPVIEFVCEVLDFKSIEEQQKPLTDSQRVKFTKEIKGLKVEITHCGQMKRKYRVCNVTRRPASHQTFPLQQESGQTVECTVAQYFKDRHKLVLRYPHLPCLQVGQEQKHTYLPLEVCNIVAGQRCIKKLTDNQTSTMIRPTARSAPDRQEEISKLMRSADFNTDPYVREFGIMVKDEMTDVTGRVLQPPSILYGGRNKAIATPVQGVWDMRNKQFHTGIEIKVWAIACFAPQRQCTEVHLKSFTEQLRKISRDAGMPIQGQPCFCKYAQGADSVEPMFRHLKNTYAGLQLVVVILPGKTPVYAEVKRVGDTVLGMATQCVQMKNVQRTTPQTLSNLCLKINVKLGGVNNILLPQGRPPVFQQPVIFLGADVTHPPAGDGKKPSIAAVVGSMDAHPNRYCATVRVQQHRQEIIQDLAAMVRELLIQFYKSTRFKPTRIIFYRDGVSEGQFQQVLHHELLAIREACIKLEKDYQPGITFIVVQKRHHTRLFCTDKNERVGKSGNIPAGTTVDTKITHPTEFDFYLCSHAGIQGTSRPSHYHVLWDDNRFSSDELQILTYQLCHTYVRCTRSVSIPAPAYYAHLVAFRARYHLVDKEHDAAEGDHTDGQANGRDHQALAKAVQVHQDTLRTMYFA
Sequence of AGO2 T357M (Q9UKV8 whole entry T357M/S387D/S824A/S828D/S831D/S834A): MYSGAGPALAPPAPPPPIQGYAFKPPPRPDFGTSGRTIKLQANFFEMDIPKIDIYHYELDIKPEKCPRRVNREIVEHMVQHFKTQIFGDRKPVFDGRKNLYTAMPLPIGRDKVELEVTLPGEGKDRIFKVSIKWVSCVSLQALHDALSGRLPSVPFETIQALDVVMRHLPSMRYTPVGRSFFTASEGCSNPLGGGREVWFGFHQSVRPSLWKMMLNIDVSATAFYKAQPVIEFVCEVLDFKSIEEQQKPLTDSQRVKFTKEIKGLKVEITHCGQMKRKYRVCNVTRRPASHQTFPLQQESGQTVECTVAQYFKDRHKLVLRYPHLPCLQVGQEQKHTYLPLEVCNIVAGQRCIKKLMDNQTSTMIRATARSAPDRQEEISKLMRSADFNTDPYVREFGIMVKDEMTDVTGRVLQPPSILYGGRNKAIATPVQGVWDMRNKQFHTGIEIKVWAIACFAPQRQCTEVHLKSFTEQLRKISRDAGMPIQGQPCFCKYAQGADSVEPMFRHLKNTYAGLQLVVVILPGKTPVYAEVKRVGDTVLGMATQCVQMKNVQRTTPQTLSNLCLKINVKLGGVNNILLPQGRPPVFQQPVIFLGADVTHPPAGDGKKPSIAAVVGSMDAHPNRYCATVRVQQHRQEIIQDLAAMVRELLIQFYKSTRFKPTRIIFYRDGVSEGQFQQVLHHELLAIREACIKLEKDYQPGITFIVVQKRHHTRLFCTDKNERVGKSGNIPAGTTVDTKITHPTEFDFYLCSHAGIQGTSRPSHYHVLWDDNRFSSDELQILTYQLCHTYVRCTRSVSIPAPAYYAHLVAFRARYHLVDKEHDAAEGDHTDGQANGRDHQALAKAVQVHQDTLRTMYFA
Sequence of AGO2 WT (phosphosite mutant background) (Q9UKV8 whole entry S387D/S824A/S828D/S831D/S834A): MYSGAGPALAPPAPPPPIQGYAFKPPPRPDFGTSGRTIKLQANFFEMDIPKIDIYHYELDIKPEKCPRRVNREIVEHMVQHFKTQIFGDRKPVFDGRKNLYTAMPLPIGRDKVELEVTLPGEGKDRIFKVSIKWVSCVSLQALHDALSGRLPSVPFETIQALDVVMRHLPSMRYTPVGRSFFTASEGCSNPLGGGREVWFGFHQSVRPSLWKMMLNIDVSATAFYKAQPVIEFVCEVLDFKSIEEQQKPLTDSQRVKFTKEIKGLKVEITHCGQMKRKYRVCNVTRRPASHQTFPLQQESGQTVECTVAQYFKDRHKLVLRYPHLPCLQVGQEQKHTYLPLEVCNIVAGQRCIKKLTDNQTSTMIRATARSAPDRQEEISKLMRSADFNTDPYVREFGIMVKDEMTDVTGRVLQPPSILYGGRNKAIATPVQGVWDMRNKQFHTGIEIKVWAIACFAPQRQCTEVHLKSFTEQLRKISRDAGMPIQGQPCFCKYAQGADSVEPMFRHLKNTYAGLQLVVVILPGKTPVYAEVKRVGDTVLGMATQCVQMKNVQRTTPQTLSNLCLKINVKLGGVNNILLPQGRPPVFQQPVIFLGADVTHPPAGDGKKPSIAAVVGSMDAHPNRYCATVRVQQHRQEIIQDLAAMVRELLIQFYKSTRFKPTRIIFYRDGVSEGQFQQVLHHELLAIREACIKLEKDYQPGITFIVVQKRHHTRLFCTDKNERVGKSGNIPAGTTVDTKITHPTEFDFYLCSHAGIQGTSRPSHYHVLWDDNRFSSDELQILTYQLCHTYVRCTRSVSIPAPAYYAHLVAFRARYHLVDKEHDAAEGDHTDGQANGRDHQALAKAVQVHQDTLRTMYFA

B1: ATGTTTTA (ssRNA)
RNA 1: GAGUUCUACAGUCCGACGAUCCCAACAUGUUUUACACCUGGAAUUCUCGGGUGCCAA
RNA 2: UGGAGUGUGACAAUGGUGUUUG
DNA 1: GATCGTCGGACTGTAGAACTC
DNA 2: TTGGCACCCGAGAATTCCA
modifications: constant regions annealed to DNA blockers; guide miR-122 5' phosphate
For the molecule B1, the binding signal was 0.12 fold enrichment over input in assay [1]; 0.492 fold enrichment over input with AGO2 L192P; 0.247 fold enrichment over input in the assay with AGO2 A367P; 0.607 fold enrichment over input in the assay with AGO2 T357M; 0.21 fold enrichment over input with AGO2 F182del.

B2: ACACTCTG (ssRNA)
RNA 1: B1 RNA 1 with U28C, G29A, U30C, U32C, A34G
RNA 2: UGGAGUGUGACAAUGGUGUUUG
DNA 1: GATCGTCGGACTGTAGAACTC
DNA 2: TTGGCACCCGAGAATTCCA
modifications: constant regions annealed to DNA blockers; guide miR-122 5' phosphate
For B2, the binding signal in assay [1] was 0.933 fold enrichment over input; in the assay with AGO2 L192P, 0.807 fold enrichment over input; with AGO2 A367P, 0.794 fold enrichment over input; with AGO2 T357M, 0.868 fold enrichment over input; with AGO2 F182del it was 2.4 fold enrichment over input.

B3: ACGTTTTA (ssRNA)
RNA 1: B1 RNA 1 with U28C
RNA 2: UGGAGUGUGACAAUGGUGUUUG
DNA 1: GATCGTCGGACTGTAGAACTC
DNA 2: TTGGCACCCGAGAATTCCA
modifications: constant regions annealed to DNA blockers; guide miR-122 5' phosphate
On to B3, for which the binding signal with AGO2 L192P was 0.447 fold enrichment over input; with AGO2 A367P, 0.21 fold enrichment over input; with AGO2 T357M, 0.571 fold enrichment over input; with AGO2 F182del, 0.204 fold enrichment over input.

B4: ATATCCCA (ssRNA)
RNA 1: B1 RNA 1 with G29A, U31C, U32C, U33C
RNA 2: UGGAGUGUGACAAUGGUGUUUG
DNA 1: GATCGTCGGACTGTAGAACTC
DNA 2: TTGGCACCCGAGAATTCCA
modifications: constant regions annealed to DNA blockers; guide miR-122 5' phosphate
Take B4: the binding signal with AGO2 L192P is 0.464 fold enrichment over input; in the assay with AGO2 A367P, 0.195 fold enrichment over input; with AGO2 T357M, 0.568 fold enrichment over input; in the assay with AGO2 F182del, 0.249 fold enrichment over input.

B5: GTGTCTCA (ssRNA)
RNA 1: B1 RNA 1 with A27G, U31C, U33C
RNA 2: UGGAGUGUGACAAUGGUGUUUG
DNA 1: GATCGTCGGACTGTAGAACTC
DNA 2: TTGGCACCCGAGAATTCCA
modifications: constant regions annealed to DNA blockers; guide miR-122 5' phosphate
Take B5: the binding signal was 0.126 fold enrichment over input in assay [1]; 0.486 fold enrichment over input with AGO2 L192P; 0.222 fold enrichment over input with AGO2 A367P; 0.585 fold enrichment over input with AGO2 T357M; 0.387 fold enrichment over input with AGO2 F182del.

B6: GCGCCCCG (ssRNA)
RNA 1: B1 RNA 1 with A27G, U28C, U30C, U31C, U32C, U33C, A34G
RNA 2: UGGAGUGUGACAAUGGUGUUUG
DNA 1: GATCGTCGGACTGTAGAACTC
DNA 2: TTGGCACCCGAGAATTCCA
modifications: constant regions annealed to DNA blockers; guide miR-122 5' phosphate
As for B6, the binding signal in assay [1] was 0.12 fold enrichment over input; in the assay with AGO2 L192P it was 0.438 fold enrichment over input; with AGO2 A367P it was 0.18 fold enrichment over input; with AGO2 T357M, 0.745 fold enrichment over input.

B7: ATACTCCA (ssRNA)
RNA 1: B1 RNA 1 with G29A, U30C, U32C, U33C
RNA 2: UGGAGUGUGACAAUGGUGUUUG
DNA 1: GATCGTCGGACTGTAGAACTC
DNA 2: TTGGCACCCGAGAATTCCA
modifications: constant regions annealed to DNA blockers; guide miR-122 5' phosphate
For B7, the binding signal in assay [1] was 1.32 fold enrichment over input; with AGO2 L192P, 4.64 fold enrichment over input; with AGO2 A367P, 6.04 fold enrichment over input; with AGO2 T357M it was 1.16 fold enrichment over input; in the assay with AGO2 F182del, 8.59 fold enrichment over input.

B8: ACGTCTTA (ssRNA)
RNA 1: B1 RNA 1 with U28C, U31C
RNA 2: UGGAGUGUGACAAUGGUGUUUG
DNA 1: GATCGTCGGACTGTAGAACTC
DNA 2: TTGGCACCCGAGAATTCCA
modifications: constant regions annealed to DNA blockers; guide miR-122 5' phosphate
On to B8, for which the binding signal in assay [1] was 0.13 fold enrichment over input; with AGO2 L192P, 0.525 fold enrichment over input; in the assay with AGO2 A367P it was 0.269 fold enrichment over input; in the assay with AGO2 T357M, 0.643 fold enrichment over input; with AGO2 F182del it was 0.333 fold enrichment over input.

B9: GTGCCTCA (ssRNA)
RNA 1: B1 RNA 1 with A27G, U30C, U31C, U33C
RNA 2: UGGAGUGUGACAAUGGUGUUUG
DNA 1: GATCGTCGGACTGTAGAACTC
DNA 2: TTGGCACCCGAGAATTCCA
modifications: constant regions annealed to DNA blockers; guide miR-122 5' phosphate
For B9, the binding signal in assay [1] is 0.122 fold enrichment over input; with AGO2 L192P, 0.533 fold enrichment over input; in the assay with AGO2 A367P, 0.232 fold enrichment over input; with AGO2 T357M it was 0.687 fold enrichment over input; in the assay with AGO2 F182del, 0.326 fold enrichment over input.

B10: GTGCTCTG (ssRNA)
RNA 1: B1 RNA 1 with A27G, U30C, U32C, A34G
RNA 2: UGGAGUGUGACAAUGGUGUUUG
DNA 1: GATCGTCGGACTGTAGAACTC
DNA 2: TTGGCACCCGAGAATTCCA
modifications: constant regions annealed to DNA blockers; guide miR-122 5' phosphate
In the case of B10, the binding signal in assay [1] is 0.123 fold enrichment over input; in the assay with AGO2 L192P, 0.483 fold enrichment over input; with AGO2 A367P it was 0.182 fold enrichment over input; in the assay with AGO2 T357M it was 0.67 fold enrichment over input.

B11: ACGCTCTG (ssRNA)
RNA 1: B1 RNA 1 with U28C, U30C, U32C, A34G
RNA 2: UGGAGUGUGACAAUGGUGUUUG
DNA 1: GATCGTCGGACTGTAGAACTC
DNA 2: TTGGCACCCGAGAATTCCA
modifications: constant regions annealed to DNA blockers; guide miR-122 5' phosphate
For B11, the binding signal in assay [1] is 0.132 fold enrichment over input; in the assay with AGO2 L192P it was 0.394 fold enrichment over input; in the assay with AGO2 A367P it was 0.169 fold enrichment over input; with AGO2 T357M it was 0.539 fold enrichment over input; in the assay with AGO2 F182del, 0.149 fold enrichment over input.

B12: GCGCTTCA (ssRNA)
RNA 1: B1 RNA 1 with A27G, U28C, U30C, U33C
RNA 2: UGGAGUGUGACAAUGGUGUUUG
DNA 1: GATCGTCGGACTGTAGAACTC
DNA 2: TTGGCACCCGAGAATTCCA
modifications: constant regions annealed to DNA blockers; guide miR-122 5' phosphate
With B12, the binding signal in assay [1] is 0.123 fold enrichment over input; with AGO2 L192P, 0.498 fold enrichment over input; with AGO2 A367P, 0.238 fold enrichment over input; with AGO2 T357M it was 0.703 fold enrichment over input; in the assay with AGO2 F182del it was 0.289 fold enrichment over input.

B13: GCGCCCCA (ssRNA)
RNA 1: B1 RNA 1 with A27G, U28C, U30C, U31C, U32C, U33C
RNA 2: UGGAGUGUGACAAUGGUGUUUG
DNA 1: GATCGTCGGACTGTAGAACTC
DNA 2: TTGGCACCCGAGAATTCCA
modifications: constant regions annealed to DNA blockers; guide miR-122 5' phosphate
B13: the binding signal with AGO2 L192P was 0.498 fold enrichment over input; with AGO2 A367P, 0.192 fold enrichment over input; with AGO2 T357M, 0.741 fold enrichment over input.

B14: GTGCCCCA (ssRNA)
RNA 1: B1 RNA 1 with A27G, U30C, U31C, U32C, U33C
RNA 2: UGGAGUGUGACAAUGGUGUUUG
DNA 1: GATCGTCGGACTGTAGAACTC
DNA 2: TTGGCACCCGAGAATTCCA
modifications: constant regions annealed to DNA blockers; guide miR-122 5' phosphate
B14: the binding signal is 0.123 fold enrichment over input in assay [1]; 0.464 fold enrichment over input with AGO2 L192P; 0.227 fold enrichment over input with AGO2 A367P; 0.677 fold enrichment over input with AGO2 T357M; 0.158 fold enrichment over input with AGO2 F182del.

B15: GTGTCTTA (ssRNA)
RNA 1: B1 RNA 1 with A27G, U31C
RNA 2: UGGAGUGUGACAAUGGUGUUUG
DNA 1: GATCGTCGGACTGTAGAACTC
DNA 2: TTGGCACCCGAGAATTCCA
modifications: constant regions annealed to DNA blockers; guide miR-122 5' phosphate
For the molecule B15, the binding signal with AGO2 L192P is 0.461 fold enrichment over input; in the assay with AGO2 A367P it was 0.173 fold enrichment over input; with AGO2 T357M it was 0.599 fold enrichment over input.

B16: ACGCCCTA (ssRNA)
RNA 1: B1 RNA 1 with U28C, U30C, U31C, U32C
RNA 2: UGGAGUGUGACAAUGGUGUUUG
DNA 1: GATCGTCGGACTGTAGAACTC
DNA 2: TTGGCACCCGAGAATTCCA
modifications: constant regions annealed to DNA blockers; guide miR-122 5' phosphate
Take B16: the binding signal was 0.505 fold enrichment over input in the assay with AGO2 L192P, 0.194 fold enrichment over input with AGO2 A367P and 0.681 fold enrichment over input with AGO2 T357M.

B17: GCGTTCCA (ssRNA)
RNA 1: B1 RNA 1 with A27G, U28C, U32C, U33C
RNA 2: UGGAGUGUGACAAUGGUGUUUG
DNA 1: GATCGTCGGACTGTAGAACTC
DNA 2: TTGGCACCCGAGAATTCCA
modifications: constant regions annealed to DNA blockers; guide miR-122 5' phosphate
With B17, the binding signal is 0.477 fold enrichment over input with AGO2 L192P, 0.187 fold enrichment over input with AGO2 A367P, 0.592 fold enrichment over input in the assay with AGO2 T357M and 0.161 fold enrichment over input with AGO2 F182del.

B18: ACACCTTG (ssRNA)
RNA 1: B1 RNA 1 with U28C, G29A, U30C, U31C, A34G
RNA 2: UGGAGUGUGACAAUGGUGUUUG
DNA 1: GATCGTCGGACTGTAGAACTC
DNA 2: TTGGCACCCGAGAATTCCA
modifications: constant regions annealed to DNA blockers; guide miR-122 5' phosphate
On to B18, for which the binding signal was 0.422 fold enrichment over input with AGO2 L192P, 0.169 fold enrichment over input with AGO2 A367P, 0.452 fold enrichment over input with AGO2 T357M and 0.318 fold enrichment over input with AGO2 F182del.

B19: ACGTCCTA (ssRNA)
RNA 1: B1 RNA 1 with U28C, U31C, U32C
RNA 2: UGGAGUGUGACAAUGGUGUUUG
DNA 1: GATCGTCGGACTGTAGAACTC
DNA 2: TTGGCACCCGAGAATTCCA
modifications: constant regions annealed to DNA blockers; guide miR-122 5' phosphate
As to B19, the binding signal is 0.475 fold enrichment over input with AGO2 L192P, 0.205 fold enrichment over input in the assay with AGO2 A367P, 0.603 fold enrichment over input with AGO2 T357M and 0.187 fold enrichment over input with AGO2 F182del.

B20: ATGCCCCA (ssRNA)
RNA 1: B1 RNA 1 with U30C, U31C, U32C, U33C
RNA 2: UGGAGUGUGACAAUGGUGUUUG
DNA 1: GATCGTCGGACTGTAGAACTC
DNA 2: TTGGCACCCGAGAATTCCA
modifications: constant regions annealed to DNA blockers; guide miR-122 5' phosphate
In the case of B20, the binding signal is 0.494 fold enrichment over input in the assay with AGO2 L192P, 0.191 fold enrichment over input with AGO2 A367P, 0.652 fold enrichment over input with AGO2 T357M and 0.191 fold enrichment over input with AGO2 F182del.

The values above are taken from article PMC12529666, “Dysregulation of AGO2-miRNA dynamics underlies the AGO2-associated Lessel–Kreienkamp syndrome”.
